These results are taken from PubChem BioAssay (NCATS).

The structures appear in SMILES notation. Results filed as inconclusive are left out. Entries that show only a call come without a potency. Active and inactive are the calls of the source. Calls follow the shape of the dose curve; as a rule, active = well fitted inhibition curve with a large enough effect; inconclusive = small, poorly fitted or top-dose-only effect; inactive = flat fitted curve, though single readings scatter.
Potency is read from the fitted curve at half-maximal effect.

Voltage-gated inwardly rectifying potassium channel KCNH2 (Homo sapiens), sequence (Q12809 whole entry, looked up): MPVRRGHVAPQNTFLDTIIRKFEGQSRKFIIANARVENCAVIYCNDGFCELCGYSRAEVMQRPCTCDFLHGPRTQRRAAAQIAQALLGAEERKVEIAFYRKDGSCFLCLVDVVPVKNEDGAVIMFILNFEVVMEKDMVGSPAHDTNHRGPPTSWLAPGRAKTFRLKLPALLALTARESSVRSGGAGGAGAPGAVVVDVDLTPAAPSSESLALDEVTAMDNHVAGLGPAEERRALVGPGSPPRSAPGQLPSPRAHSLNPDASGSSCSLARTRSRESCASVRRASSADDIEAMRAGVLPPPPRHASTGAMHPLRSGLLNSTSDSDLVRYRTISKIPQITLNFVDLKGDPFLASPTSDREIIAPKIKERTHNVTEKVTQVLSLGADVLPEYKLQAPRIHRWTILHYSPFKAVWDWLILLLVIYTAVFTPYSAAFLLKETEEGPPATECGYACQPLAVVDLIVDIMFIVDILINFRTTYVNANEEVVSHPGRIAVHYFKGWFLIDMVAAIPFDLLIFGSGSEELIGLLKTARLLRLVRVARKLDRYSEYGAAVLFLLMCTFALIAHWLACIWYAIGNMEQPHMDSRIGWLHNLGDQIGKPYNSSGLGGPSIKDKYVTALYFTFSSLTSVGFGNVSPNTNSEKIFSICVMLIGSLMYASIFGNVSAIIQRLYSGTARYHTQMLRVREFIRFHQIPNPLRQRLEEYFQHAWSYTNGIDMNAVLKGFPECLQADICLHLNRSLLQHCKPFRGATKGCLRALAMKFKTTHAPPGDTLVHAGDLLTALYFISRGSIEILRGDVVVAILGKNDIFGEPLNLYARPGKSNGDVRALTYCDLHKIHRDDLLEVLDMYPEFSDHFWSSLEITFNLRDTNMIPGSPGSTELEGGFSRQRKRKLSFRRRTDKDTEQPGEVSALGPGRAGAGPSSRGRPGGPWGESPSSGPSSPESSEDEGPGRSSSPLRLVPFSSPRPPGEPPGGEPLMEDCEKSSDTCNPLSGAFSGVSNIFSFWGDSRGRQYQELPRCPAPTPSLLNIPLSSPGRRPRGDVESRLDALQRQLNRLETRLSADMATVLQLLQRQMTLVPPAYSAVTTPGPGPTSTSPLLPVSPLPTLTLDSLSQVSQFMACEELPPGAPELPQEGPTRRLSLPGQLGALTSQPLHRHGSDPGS

This assay concerns the target Voltage-gated inwardly rectifying potassium channel KCNH2 (Homo sapiens) (UniProt Q12809). Briefly: qHTS Assay for Small Molecule Inhibitors of the Human hERG Channel Activity (AID 588834).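 Also: lower thallium flux fluorescence means stronger hERG block; nearly all actives have a fitted effect of over 50% in size.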 The following applies: U2OS BacMam hERG, FluxOR thallium flux fluorescence; series mostly up to 46.1 µM. The method in brief:
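Step 1: BacMam hERG transduction of U2OS, 4 hrs RT. Step 2: overnight 37 °C, plate 2000 cells/well, 4 hr. Step 3: FluxOR load, compound 10 min, stimulate, read fluorescence.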
On the technique in general: In qHTS, concentration-response curves come from the screen itself.
`CN(C)CCOC(c1ccc(Cl)cc1)c1ccccn1` (configuration not stated): the Potency is 14.1 µM (active).

Regarding `OC[C@H]1O[C@@H](Oc2ccc(O)cc2)[C@H](O)[C@@H](O)[C@@H]1O`, the Potency entry is “inactive”.

With `O=C(O)P(=O)(O)O`, the Potency entry was “inactive”.

On to `C#C[C@]1(OC(C)=O)CC[C@H]2[C@@H]3CCC4=C/C(=N/O)CC[C@@H]4[C@H]3CC[C@@]21CC`, for which the Potency entry is “inactive”.

Consider `CC(C(=O)O)c1cccc(Oc2ccccc2)c1` (configuration not stated), for which the Potency result was “inactive”.

As for `COc1ccc(S(=O)(=O)N2c3ccc(Cl)cc3[C@@](O)(c3ccccc3Cl)[C@H]2C(=O)N2CCC[C@@H]2C(N)=O)cc1OC`, the Potency result was “inactive”.

`CO[C@]12C[C@@H](COC(=O)c3cncc(Br)c3)CN(C)[C@@H]1Cc1cn(C)c3cccc2c13`: the Potency is 0.398 µM (active).

Take `CCN(CC)CCOc1ccc2c(c1)C(=O)c1cc(OCCN(CC)CC)ccc1-2`: the Potency result was “inactive”.

As to `FC1(F)C(F)(F)C(F)(F)C2(F)C(F)(F)C(F)(F)C(F)(F)C(F)(F)C2(F)C1(F)F` (configuration not stated), the Potency entry was “inactive”.

As for `CCCCC(CC)CN1CN(CC(CC)CCCC)CC(C)(N)C1` (configuration not stated), the Potency was 4.47 µM (active).

As to `Cc1cccc(C)c1NC(=O)c1ccccc1C(=O)O`, the Potency entry was “inactive”.

Turning to `CC(C)NCC(O)c1ccc2ccccc2c1` (configuration not stated), the Potency result is “inactive”.

In the case of `Cc1ccc(S(=O)(=O)NC(=O)NC2CCCC2)cc1`, the Potency result is “inactive”.

On to `C[C@]12CCC(=O)C=C1C=C[C@@H]1[C@@H]2CC[C@@]2(C)[C@H]1CC[C@@]21CCC(=O)O1`, for which the Potency result was “inactive”.

With `CCC(Cc1c(I)cc(I)c(N)c1I)C(=O)O` (configuration not stated), the Potency result is “inactive”.

With `COc1ccc(/C=N/NC(=O)c2ccncc2)cc1OC`, the Potency entry is “inactive”.

As to `CN1CCN(c2c(F)cc3c(=O)c(C(=O)O)cn4c3c2SCC4)CC1`, the Potency entry is “inactive”.

For `CC(C)=CCOc1ccc(/C=C/C(=O)c2ccc(OCC=C(C)C)cc2OCC(=O)O)cc1`, the Potency entry was “inactive”.

For the compound `CCc1cc(Cl)c(OC)c(C(=O)NC[C@@H]2CCCN2CC)c1O`, the Potency is 2.82 µM (active).

For the compound `COc1ccccc1N1CCN(CCCCNC(=O)c2ccc(-c3ccc(C(C)=O)cc3)cc2)CC1`, the Potency is 1.26 µM (active).

In the case of `N#CCC(=O)NN`, the Potency entry is “inactive”.

On to `CCCCNC(=O)NS(=O)(=O)c1ccc(N)cc1`, for which the Potency result was “inactive”.

Take `CCOC(=O)Nc1ccc2c(c1)N(C(=O)CCN1CCOCC1)c1ccccc1S2`: the Potency result is “inactive”.

Consider `O=C(CN1CCN(Cc2ccc3c(c2)OCO3)CC1)N1c2ccccc2Sc2ccccc21`, for which the Potency is 2.51 µM (active).

`CCCCCCCCCCC[C@@H](C[C@@H]1OC(=O)[C@H]1CCCCCC)OC(=O)[C@H](CC(C)C)NC=O`: the Potency entry was “inactive”.

Regarding `CCCCN=C(N)N=C(N)N`, the Potency result is “inactive”.

`Cc1cccc(C)c1NC(=O)CN1CCCCCC1`: the Potency result is “inactive”.

On to `O=C1c2cccc3c2[C@H](CCC3)CN1[C@@H]1CN2CCC1CC2`, for which the Potency is 12.6 µM (active).

For the compound `N#C/C(=C1\SCC(c2ccccc2Cl)S1)n1ccnc1` (configuration not stated), the Potency entry was “inactive”.

As to `CC(=O)OCC1=C(C(=O)O)N2C(=O)[C@@H](NC(=O)CSc3ccncc3)[C@H]2SC1`, the Potency result is “inactive”.

On to `CCOC(=O)c1ccc(N)cc1`, for which the Potency entry is “inactive”.

Regarding `NS(=O)(=O)c1cc2c(cc1Cl)NC(CC1CCCC1)NS2(=O)=O` (configuration not stated), the Potency result was “inactive”.

`C#C[C@]1(O)CC[C@H]2[C@@H]3CCc4cc(OC)ccc4[C@H]3CC[C@@]21C`: the Potency result is “inactive”.

Consider `COc1cc(O)c(C(=O)c2ccccc2)cc1S(=O)(=O)O`, for which the Potency entry was “inactive”.

As for `CCN[C@@H]1C[C@H](N)[C@@H](OC2OC(CN)=CCC2N)[C@H](O)[C@H]1O[C@H]1OC[C@](C)(O)[C@H](NC)[C@H]1O` (some centres not stated), the Potency entry is “inactive”.

For the compound `c1ccc(-c2nc[nH]c2-c2ccccc2)cc1`, the Potency entry is “inactive”.

For the compound `O=C(O)C(Cc1cc(I)c(O)c(I)c1)c1ccccc1` (configuration not stated), the Potency entry is “inactive”.
